Source: PubChem
Rows were chosen to be rich in hits. Some 7.9% of all compounds tested hit in one or more screens of this group.
MCF10A rereplic – induces DNA re-replication in MCF 10a normal breast cells; MCF 10A DNA re-replication, Hoechst nuclear intensity, 48 h; Potency, µM (doses to about 46.1 µM), for the others: at the highest dose activity, positive = re-replication, actives largely listed as activators; 350,000 tested, 2.9% active; AID 624296; also: % of control where 0% means no effect; nearly all actives have a fitted effect of over 50% in size
HT1080-NT tox – kills 2HG-producing HT-1080-NT fibrosarcoma cells. HT-1080-NT fibrosarcoma viability, CellTiter-Glo ATP luminescence, 48 h. Potency, µM (doses to about 46.1 µM), for the others: top-dose activity, negative = less viability, actives largely listed as cytotoxic. 360,000 tested, 1.6% active. AID 686970;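 also: NT is the 2HG producing partner of a matched IDH1 knockdown line; 0% = DMSO-treated cells and -100% = media-only wells without cells; nearly all actives have a fitted effect of over 55% in size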
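Compounds were tested in concentration-response format on HT-1080-NT cells for 48 hours at 37 degrees C. Cell viability came from CellTiter-Glo luminescence; curves were classified by r2, response magnitude and activity.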
SW480 rereplic – inducers of DNA re-replication in SW480 colon cancer cells. Potency, µM (titrated, usually from 46.1 µM), for inactives: top-dose re-replication activation, hits mostly activators. 340,000 tested, 1.8% active. SW480 DNA re-replication, Hoechst DNA content imaging, 48 h; also: % of control where 0% means no effect; nearly all actives have a fitted effect of over 55% in size
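Quantitative HTS format with DMSO vehicle controls; 48 hr drug incubation at 37 C, then 40 min Hoechst staining and scanning imager measurement at 405 nm excitation.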
HT1080 IDH1KD tx – toxicity to HT-1080 IDH1 knockdown cells (counter line). HT-1080 IDH1 knockdown viability, ATP luminescence, 48 h. 360,000 tested, 2% active. Potency, µM (titrated, usually from 46.1 µM), for inactives: at the top dose activity, negative = toxicity, actives largely listed as cytotoxic;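 also: 0% = DMSO wells and -100% = cell-free medium wells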
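IDH1KD HT-1080 cells, 750/well, RPMI + 5% FBS; compound pinned after 2 h settling; 48 h, 37 °C; CellTiter-Glo luminescence; % activity normalised to DMSO and no-cell wells; curves fitted, classed by r2 and efficacy.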
KB-V1 MDR tox – KB-V1 MDR subline cytotoxicity. 400,000 tested, 3.4% active. Potency, µM (series often up to 46.1 µM), hits mostly cytotoxic. KB-V1 MDR cells viability, CellTiter-Glo, 72 h; also: % is scaled to controls: 0 for no effect and ±100 for the full control effect; nearly all actives have a fitted effect of over 60% in size
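KB-V1, DMEM (no phenol red) + 10% FBS; cpd pin-transferred, titration series; 72 h, 37 degrees C; CellTiter-Glo, luminescence. Data normalized, curve-fit.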
KB-3-1 cytotox – KB-3-1 parental cell cytotoxicity. 400,000 tested, 1.4% active. Potency, µM (titrated, usually from 46.1 µM), hits mostly cytotoxic. AID 1347075. KB-3-1 viability, CellTiter-Glo ATP luminescence, 72 h; also: % is scaled to controls: 0 for no effect and ±100 for the full control effect; nearly all actives have a fitted effect of over 60% in size
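Parental KB-3-1 viability, qHTS format: 72 h compound exposure, 37 °C; CellTiter-Glo; media-only wells and DMSO plates as controls; concentration-effect fits on corrected data.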
An asterisk follows results filed as active; [ ] = dose if it differs, or a comment. Calls follow the shape of the dose curve; as a rule, active = well fitted curve in the direction sought with a large enough effect; inconclusive = small, poorly fitted or top-dose-only effect, or another doubt; inactive = no such curve, though single readings can be large; an effect the other way counts as inactive or inconclusive. Potency is read from the fitted curve at half-maximal effect.

Clc1nc(-c2ccccc2)c2ccccc2n1 was read as MCF10A rereplic 5.5%, HT1080-NT tox -2.4%, SW480 rereplic 1.0%, HT1080 IDH1KD tx -3.7%, KB-V1 MDR tox inconclusive and KB-3-1 cytotox inactive.
`Cc1cnc(C(=O)Nc2ccccc2C(=O)N2CCOCC2)cn1` gave MCF10A rereplic -5.0%, HT1080-NT tox -0.9%, SW480 rereplic -6.7%, HT1080 IDH1KD tx -1.8%, KB-V1 MDR tox inactive and KB-3-1 cytotox inactive.
Cc1ccc2nc3c(cc(C(=O)NC4CCCCC4)c(=N)n3C3CCCCC3)c(=O)n2c1 was read as MCF10A rereplic inconclusive, HT1080-NT tox 1.0%, SW480 rereplic 18.4µM*, HT1080 IDH1KD tx inconclusive, KB-V1 MDR tox inconclusive and KB-3-1 cytotox inconclusive.
O=C(Cn1ncc2c1-c1ccccc1OC2)N1CCc2ccccc21 was read as MCF10A rereplic 7.3%, HT1080-NT tox -2.6%, SW480 rereplic -11.6%, HT1080 IDH1KD tx -4.0%, KB-V1 MDR tox inactive and KB-3-1 cytotox inactive.
Screening Cc1ccc2c(c1)P(=O)(O)c1cc(C)ccc1O2 returned MCF10A rereplic -4.8%, HT1080-NT tox 13.3%, SW480 rereplic -0.2%, HT1080 IDH1KD tx 15.9%, KB-V1 MDR tox inactive and KB-3-1 cytotox inactive.
For CCCCOc1ccc(Br)cc1CSC(=N)N the results were MCF10A rereplic inconclusive, HT1080-NT tox 23.1µM*, SW480 rereplic inconclusive, HT1080 IDH1KD tx 18.4µM*, KB-V1 MDR tox 8.2µM* and KB-3-1 cytotox 23.1µM*.
For O=C(/C=C/c1cccs1)c1cc(Br)ccc1OC(=O)N1CCOCC1 the results were MCF10A rereplic inconclusive, HT1080-NT tox 20.6µM*, SW480 rereplic inconclusive, HT1080 IDH1KD tx inconclusive, KB-V1 MDR tox inconclusive and KB-3-1 cytotox inconclusive.
COc1ccc(CNC(=O)C(C#N)c2nc3ccccc3nc2N2CCN(C)CC2)cc1 (stereo not given) was read as MCF10A rereplic 2.0%, HT1080-NT tox -4.6%, SW480 rereplic 1.2%, HT1080 IDH1KD tx -3.6%, KB-V1 MDR tox inactive and KB-3-1 cytotox inactive.
CC(CN1CCOCC1)OC(=O)CCc1ccccc1 (stereo not given) was read as MCF10A rereplic 1.1%, HT1080-NT tox 6.8%, SW480 rereplic -1.5%, HT1080 IDH1KD tx 11.4%, KB-V1 MDR tox inactive and KB-3-1 cytotox inactive.
`Clc1ccc(OCCN2CCN(c3ncnc4sccc34)CC2)cc1` gave MCF10A rereplic 8.0%, HT1080-NT tox 4.1%, SW480 rereplic 3.4%, HT1080 IDH1KD tx 23.1µM*, KB-V1 MDR tox 2.91µM* and KB-3-1 cytotox inconclusive.
`CN(C)CCNc1ncnc2c1sc1nc(-c3ccccc3)c3c(c12)CCCC3` gave MCF10A rereplic inconclusive, HT1080-NT tox 10.3µM*, SW480 rereplic 3.9%, HT1080 IDH1KD tx 18.4µM*, KB-V1 MDR tox inconclusive and KB-3-1 cytotox inactive.
`Nc1nc(Nc2cccc(F)c2)nc(NCc2ccco2)c1[N+](=O)[O-]` gave MCF10A rereplic inconclusive, HT1080-NT tox 9.2µM*, SW480 rereplic inconclusive, HT1080 IDH1KD tx 25.9µM*, KB-V1 MDR tox inconclusive and KB-3-1 cytotox inconclusive.
For O=c1c2ccccc2nc(COc2ccccc2)n1/N=C/c1cn[nH]c1-c1ccccc1 the results were MCF10A rereplic inconclusive, HT1080-NT tox -24.0%, SW480 rereplic -3.1%, HT1080 IDH1KD tx -26.8%, KB-V1 MDR tox 20.6µM* and KB-3-1 cytotox inactive.
CCOC(=O)c1sc(NC(=O)c2cccc(S(=O)(=O)N3c4ccccc4CC3C)c2)cc1C (stereo not given) was read as MCF10A rereplic 8.2µM*, HT1080-NT tox -27.0%, SW480 rereplic inconclusive, HT1080 IDH1KD tx inconclusive, KB-V1 MDR tox inactive and KB-3-1 cytotox inactive.
Cc1ccc(-c2csc(NC(=O)CN3CC(C)OC(C)C3)n2)cc1 (stereo not given) was read as MCF10A rereplic 18.4µM*, HT1080-NT tox inconclusive, SW480 rereplic inconclusive, HT1080 IDH1KD tx inconclusive, KB-V1 MDR tox inconclusive and KB-3-1 cytotox 23.1µM*.
`CC(=O)c1cccc(NS(=O)(=O)c2cc(-c3cnc(C4CC4)o3)ccc2C)c1` gave MCF10A rereplic inconclusive, HT1080-NT tox 20.6µM*, SW480 rereplic -10.9%, HT1080 IDH1KD tx 23.1µM*, KB-V1 MDR tox inconclusive and KB-3-1 cytotox inconclusive.
`O=C(COC(=O)/C=C/c1ccccc1)Nc1cc(C(F)(F)F)ccc1N1CCOCC1` gave MCF10A rereplic -7.9%, HT1080-NT tox -18.8%, SW480 rereplic 4.5%, HT1080 IDH1KD tx -11.9%, KB-V1 MDR tox inactive and KB-3-1 cytotox inactive.
